Measured values as given in PubChem BioAssay (Tox21).
Results filed as inconclusive are left out. The source made the active and inactive calls. The call rests on the fitted dose curve; in most records, active means well fitted activation curve with a large enough effect in the signal ratio in the repeat runs, with a control signal flat (not every such curve was filed as active); inconclusive means weak or mixed curves; inactive means flat fitted curve, though single readings scatter; the % refers to the signal ratio.

Experiment: qHTS assay for small molecule activators of the heat shock response signaling pathway (AID 743210)
Settings: HeLa HSE-bla reporter, beta-lactamase ratio, 5 h; series mostly up to 62.6 µM; activation: at the top concentration
From the text: U.S. Tox21 Program National Center for Advancing Translational Sciences [NCATS] NIH Chemical Genomics Center [NCGC] U.S. Environmental Protection Agency [EPA] National Institutes of Environmental Health Sciences [NIEHS] National Toxicology Program [NTP] U.S. Food and Drug Administration [FDA] Tox21 Assay Overview: Various chemicals, environmental and physiological stress conditions may lead to the activation of heat shock response/ unfolded protein response (HSR/UPR). There are three heat shock transcription factors (HSFs) (HSF-1, -2, and -4) mediating transcriptional regulation of the human HSR. To identify the compounds that activate HSR signaling, HSE-bla HeLa cell line (Invitrogen, Carlsbad, CA, USA) containing a beta-lactamase reporter gene under the control of the heat shock response elements was used to screen the Tox21 10K compound library.
Tox21 Assay Protocol Summary: The CellSensor HSE-bla HeLa cells (Invitrogen, Carlsbad, CA, USA) were dispensed at 1500 cells/6uL/well into 1536-well black wall/clear bottom plates using a Multidrop combi (Thermo Fisher Scientific, Waltham, MA) dispenser. After the assay plates were incubated at 37 C and 5% CO2 overnight, 23 nL of compounds dissolved in DMSO, positive controls or DMSO only was transferred to the assay plate by a Pintool station (Kalypsys, San Diego, CA). The plates were incubated at 37 C for 5 h. After 1 uL of LiveBLAzerTM B/G FRET substrate was added using a Flying Reagent Dispenser (Beckman Coulter, Indianapolis, IN, USA), the plates were incubated at room temperature for 2.5 h, and fluorescence intensity was measured by an Envision plate reader (PerkinElmer, Shelton, CT).
On the % scale 0 is the no-effect control and ±100 the full control effect.

| Compound | activation |
| --- | --- |
| BrC/C=C/CBr | -1.97% [at 29.1 µM] (inactive) |
| CC(=O)N(CC(O)CO)c1c(I)c(C(=O)NCC(O)CO)c(I)c(C(=O)NCC(O)CO)c1I (stereo not given) | 0.966% (inactive) |
| CCCCCCCC[Si](OCC)(OCC)OCC | -1.55% (inactive) |
| Cc1ncc([N+](=O)[O-])n1CC(O)CCl (stereo not given) | -1.45% (inactive) |
| Nc1ccc(S(=O)(=O)Nc2ccccn2)cc1 | -0.925% (inactive) |
| CCCCC(C)C(=O)O (stereo not given) | -0.0038% (inactive) |
| CCCCCC(=O)OCC | 1.09% (inactive) |
| C=C(C)C(=O)OCCCCCCOC(=O)C(=C)C | -0.502% (inactive) |
| O=C(/C=C/c1ccccc1)NCCO | -1.55% (inactive) |
| O=C(c1ccc2c(c1)C(=O)OC2=O)c1ccc2c(c1)C(=O)OC2=O | 0.868% (inactive) |
| NS(=O)(=O)c1ccc(Cl)c(S(N)(=O)=O)c1 | -0.527% (inactive) |
| CCCCC/C=C/CC(=O)OC | 0.296% (inactive) |
| CN[C@@H]1[C@H](O)[C@H](NC)[C@H]2O[C@@]3(O)C(=O)C[C@@H](C)O[C@H]3O[C@@H]2[C@H]1O | 0.349% (inactive) |
| CCN(Cc1cccc(S(=O)(=O)O)c1)c1ccccc1 | -0.165% (inactive) |
| CC(=O)OCC(=O)[C@@]1(O)[C@H](OC(C)=O)C[C@H]2[C@@H]3CCC4=CC(=O)C=C[C@]4(C)[C@@]3(F)[C@@H](O)C[C@@]21C | -1.07% (inactive) |
| C=CCOCC(O)CCl (stereo not given) | -0.716% (inactive) |
| CC(=O)OC(C)c1ccccc1 (stereo not given) | 1.2% (inactive) |
| CCC(CO)CO | -0.52% (inactive) |
| NC(=O)NC(=O)Cc1ccccc1 | -0.279% (inactive) |
| O=C(Nc1cccc(C2=NCCN2)c1)Nc1cccc(C2=NCCN2)c1 | -1.12% [at 29.1 µM] (inactive) |

| Compound | activation |
| --- | --- |
| COc1cc2c(Nc3ccc(Br)cc3F)ncnc2cc1OCC1CCN(C)CC1 | 2.53% (inactive) |
| COC(OC)C(C)c1ccccc1 (stereo not given) | -0.296% (inactive) |
| C[N+](C)(C)CC(O)CCl (stereo not given) | 0.36% [at 81.1 µM] (inactive) |
| COc1ccc(OC)c(NC(=O)CC(C)=O)c1 | 0.476% (inactive) |
| CCOC(=O)CC(CC(=O)OCC)(OC(C)=O)C(=O)OCC | -1.39% (inactive) |
| CC(C)(C)NCCO | -0.189% (inactive) |
| O=C(O)c1ccc(OCCN2CCCCC2)cc1 | 0.0291% (inactive) |
| CCCCOC(=O)[C@@H](C)Oc1ccc(Oc2ccc(C(F)(F)F)cn2)cc1 | -0.11% [at 81.1 µM] (inactive) |
| COc1cc2c3cc1Oc1cc(ccc1O)C[C@@H]1c4c(cc(OC)c(O)c4Oc4ccc(cc4)C[C@@H]3N(C)CC2)CC[N+]1(C)C | -0.612% (inactive) |
| C=C(C)C(=O)OC | -0.245% (inactive) |
| CCCCC[Si](OCC)(OCC)OCC | 1.59% (inactive) |
| Cc1nc2ccccc2c(=O)o1 | -1.22% [at 81.1 µM] (inactive) |
| CCCCOC(=O)C(C)OC(=O)CCC (stereo not given) | -0.897% (inactive) |
| O=CN1CCOCC1 | -1.9% (inactive) |
| Nc1nc(=O)n([C@@H]2O[C@H](CO)[C@@H](O)[C@@H]2F)cc1I | -0.32% (inactive) |
| CN=C(NC#N)NCCSCc1csc(N=C(N)N)n1 | -0.0873% (inactive) |
| C[CH2][Ge]([Cl])([CH2]C)[CH2]C | 1.98% [at 81.1 µM] (inactive) |
| CN(C1CCCCC1)S(=O)(=O)c1ccccc1N | -0.257% (inactive) |
| CCCOCCOCCOCCO | -0.304% (inactive) |
| CCC1COC(=O)O1 (stereo not given) | -0.314% (inactive) |
